Results on 29 molecules are retold here after PubChem BioAssay (NCI).

This is part of a sample that, as a whole, favours compounds with a hit. Of some 83,000 tested, about 20% had one in any assay.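 Negative percent growth values reflect cell death: -40 means 40% of the cells present at the start died, and -100 means all died.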 A number with no mark means an inactive call. Calls of active or inactive are those of the source. Rule for the calls: active = growth percent below 10; inactive = the rest.

What all share (assay): NCI-60 one-dose screen, 48 h (100 = growth as untreated, 0 = no growth, -100 = all killed)
Conditions in all cases: 10 µM unless noted

Test [1] deals with SR leukemia.
The subject of test [2] is RPMI-8226 leukemia.
The subject of test [3] is OVCAR-8 ovarian.
Test [4] relates to OVCAR-5 ovarian.
Test [5] has as its system SK-OV-3 ovarian.
The test system of test [6] is IGROV1 ovarian.
Test [7] concerns OVCAR-3 ovarian.
Test [8] relates to HS 578T breast.
Test [9] relates to NCI/ADR-RES ovarian.
In test [10] the test system is OVCAR-4 ovarian.

With `c1cc[n+](Cc2ccnc3ccccc23)cc1`, the growth in [1] was 24.1%; in test [2], 97.1%; in [3], 99.6%; in [4], 103%; in test [5], 103%; in test [6], 117%. For the same molecule, the results for the growth in [7], in [8] and in test [9] were 118%, 109% and 109%, respectively.
In the case of `COc1cc(OC)c2c(c1Cl)O[C@]1(C2=O)C(OCc2ccccc2)=CC(=O)C[C@H]1C`, the growth in test [1] is 7.41% (active); in test [2] it was -4.76% (active); in test [4], 17.2%; in test [10], 39.2%; in [5], 10.2%; in test [6], 3.14% (active). Also, the results for the growth in [7], in [8] and in test [9] were -23.5% (active), 18.7% and 7.55% (active), respectively.
With `COc1ccc(-c2cc(-c3cccnc3)nc3sc(C(=O)Nc4ccccc4)c(N)c23)cc1OC`, the growth in test [1] is 52.3%; in [2], 0.963% (active); in test [3], 58.8%; in test [4] it was 86.8%; in test [10] it was 80.1%; in test [6] it was 68.9%. The values for the growth in test [7], in test [8] and in test [9] were 71.4%, 28.4% and 54.4%, respectively.
Take `NC(=O)NS(=O)(=O)c1ccc(N2N=C(C(F)(F)F)CC2c2cc(C(F)(F)F)cc(C(F)(F)F)c2)cc1` (configuration not stated): the growth was 66.2% in test [1]; 2.36% (active) in test [2]; 79.8% in [3]; 85.7% in [4]; 69.7% in test [10]; 93% in [5]. The growth was 69.7% in [7] and 77% in test [9].
With `COc1cc(/C=C/c2cc(/C=C/c3ccc(O)c(OC)c3)n(C(=O)Cc3ccccc3)n2)ccc1O`, the growth in [1] is 4.44% (active); in test [2] it was -34.2% (active); in test [3] it was -17% (active); in test [4], -18.7% (active); in test [10] it was 7.27% (active); in test [6] it was 11.4%. Besides, the growth is 1.55% (active) in test [7] and 21.7% in [9].
In the case of `CC(C)=CCNc1ncnc2c1ncn2C1OC(COP(=O)(O)O)C(O)C1O` (configuration not stated), the growth in [1] was -15.2% (active); in test [2], 109%; in test [4], 74.5%; in test [10], 85.4%; in [5] it was 12.9%; in test [6], 54.6%. Further, the growth in test [7] is 0.0655% (active); in test [8], 63.8%; in [9] it was 39.1%.
`Oc1ccccc1/C=N/N1CCCCCC1`: the growth is 99.3% in test [1]; 99.6% in [2]; 116% in [3]; 105% in [4]; 112% in [5]; 108% in test [7]. Besides, the growth in test [8] was 114%; in test [9], 101%.
For the molecule `COc1c(Br)cc(C(c2cc(Br)c(OC)c(Br)c2)c2ccccc2C(=O)O)cc1Br`, the growth is 80.9% in test [1]; 88.7% in [2]; 102% in test [3]; 99.1% in test [4]; 106% in test [5]; 95.7% in test [6]. The growth in test [7] was 109%; in test [8], 101%; in [9] it was 98.8%.
On to `COC(=O)C1CCN(S(=O)(=O)c2ccc(-c3ccccc3)cc2)CC1`, for which the growth was 75.7% in [1]; 144% in [2]; 81.6% in [3]; 106% in test [4]; 103% in test [10]; 98.4% in [5]. In addition, the values for the growth in test [7], in test [8] and in test [9] were 114%, 117% and 116%, respectively.
Regarding `COc1ccc(CNC(=O)c2c(C)n([O-])c3cc(F)c(F)cc3[n+]2=O)cc1`, the growth in [1] was 37.5%; in test [2] it was 86%; in test [3], 88%; in [4], 99.5%; in test [10], 116%; in test [5] it was 111%. Moreover, the growth was 56% in [7] and 108% in [9].
As for `Cn1c(N2N=C(c3ccc(Cl)cc3)CC2c2ccccc2)nc(-c2ccccc2)c(C#N)c1=O` (configuration not stated), the growth in test [1] is 58.8%; in test [2], 54.9%; in test [3] it was 73.8%; in test [4], 99.6%; in test [10] it was 89.4%; in [6] it was 79%. For the same molecule, the growth was 86.5% in test [8] and 82.9% in test [9].
Consider `CCOC(=O)c1sc(NC(=O)COc2ccc(/C=C3\CCc4cc(OC)ccc4C3=O)cc2)nc1C`, for which the growth in test [1] was 44.3%; in test [2] it was 42.5%; in [3], 90.5%; in [4], 103%; in test [10] it was 92.6%; in [5] it was 122%. Also, the results for the growth in test [7], in [8] and in [9] were 105%, 94.4% and 86.6%, respectively.
In the case of `CC(=O)OC1Oc2cc(C)c(C)cc2-c2oc(=O)c(-c3ccccc3)cc21` (configuration not stated), the growth is -42.2% (active) in test [1]; -18.1% (active) in test [2]; 24.4% in test [3]; 67.9% in [4]; 42% in test [10]; 11.6% in test [5]. The growth in [7] was -39.9% (active); in test [9] it was 25.3%.
For `COC(=O)c1cc2c(/C=C3/NC(=S)NC3=O)coc2n1C`, the growth in [1] is 78.3%; in [2], 75.8%; in [3] it was 76.3%; in [4], 96.7%; in [10] it was 112%; in [5] it was 68.5%. The growth in [7] is 95.6%; in test [8] it was 66.3%; in test [9], 105%.
`C=C1CCC2C3(C)COC(c4ccccc4)OC3CCC2(C)C1C/C=C1/C(=O)OCC1OC(C)=O` (configuration not stated): the growth is 78.2% in [1]; 41.9% in test [3]; 120% in [4]; 82.3% in test [10]; 131% in test [5]; 86.8% in test [6]. Besides, the growth in test [7] is 100%; in test [9] it was 61.3%.
Take `COc1ccc(/C=C2/SC(=Nc3c(C)nn(-c4ccccc4)c3N)NC2=O)cc1`: the growth in test [1] was 14.9%; in test [3], 70.2%; in test [4], 76.2%; in test [10], 51.9%; in [5] it was 54.2%; in test [6], 27.2%. Besides, the values for the growth in test [7], in [8] and in test [9] were -28.9% (active), 31.7% and 42%, respectively.
Turning to `CS(=O)(=O)N1CCN(Cc2cc3nc(-c4cccc5[nH]ncc45)nc(N4CCOCC4)c3s2)CC1` (tested in a mixture with another compound), the growth is 23.2% in test [1]; 26.1% in test [3]; 21.5% in test [4]; 39.7% in test [10]; -25.6% (active) in test [5]; -30.2% (active) in test [6]. The growth in test [7] is 12.4%; in test [9] it was 29.6%.
`O=C1NC(=S)S/C1=C\c1cc(Br)ccc1O`: the growth is 95.7% in test [1]; 103% in test [3]; 91.6% in test [4]; 115% in test [10]; 91.3% in test [5]; 110% in test [6]. The growth in [7] is 103%; in [9], 102%.
With `O=C(c1ccccc1)C(CN1CCCCC1)c1ccccc1` (configuration not stated), the growth in test [1] is -3.65% (active); in test [3], 15.6%; in test [4], 32.5%; in test [10], 39.7%; in test [5], 107%; in test [6], 56%. The growth was 14.9% in [7] and 12.6% in test [9].
For the molecule `CC1CN(CC(O)c2ccc(Br)cc2)CCO1` (configuration not stated), the growth was 92.3% in test [1]; 96.2% in test [3]; 103% in test [4]; 116% in test [10]; 112% in test [5]; 109% in [6]. The growth in test [7] was 107%; in test [9] it was 108%.
Regarding `CCC(=O)Nc1cc2c(cc1Cl)-c1ccccc1C2`, the growth in test [1] was 101%; in test [3], 98%; in test [4] it was 85.5%; in test [10], 101%; in [5], 107%; in test [6], 86.4%. For the same molecule, the growth in test [7] is 106%; in [9], 90.1%.
For the molecule `O=C(O)C1C(c2ccccc2)c2ccccc2C(O)C1CO` (configuration not stated), the growth in test [1] is 99.6%; in [3], 103%; in test [4], 101%; in test [10], 108%; in test [5], 94.9%; in test [6], 118%. Also, the growth was 134% in test [7] and 109% in test [9].
As to `NC(=O)NC1(C(=O)O)CCCC1`, the growth was 91.8% in [1]; 106% in test [3]; 98.5% in test [4]; 118% in test [10]; 109% in test [5]; 119% in test [6]. The growth is 115% in test [7] and 111% in test [9].
As for `O=c1c2c(=NCCCN3CCCC3)cc3c(=O)n(CCCN4CCCC4)c(=O)c4c(NCCCN5CCCC5)cc(c(O)n1CCCN1CCCC1)c2c4-3`, the growth in test [1] is 3.03% (active); in [3] it was 5.37% (active); in test [4] it was -0.86% (active); in test [5], -6.65% (active); in test [6], -30.3% (active); in [7] it was -21.8% (active). Moreover, the results for the growth in test [8] and in test [9] were -16.5% (active) and 51.1%, respectively.
On to `CC(=O)Nc1cc2c3c(cccc3c1)-c1ccccc1-2`, for which the growth in [1] was 81.6%; in test [3] it was 86.1%; in test [4] it was 85.6%; in [10], 71.5%; in test [5], 105%; in test [6], 59%. Also, the growth is 92.8% in test [7], 112% in [8] and 84.5% in [9].
On to `COC(=O)Nc1ccc2ccc3c(NC(=O)OC)ccc4ccc1c2c43` (tested in a mixture with another compound), for which the growth is 24.1% in test [1]; 66.5% in test [3]; 76.2% in [4]; 87.9% in test [10]; 72% in test [5]; 51.1% in test [6]. Further, the figures for the growth in [7] and in [9] were 70.5% and 36.6%, respectively.
For `Nc1nc2c(nnn2Cc2ccc(Cl)c(Cl)c2)c(=O)[nH]1`, the growth in test [1] is 92%; in test [3] it was 98.5%; in test [4], 95.5%; in [10] it was 112%; in test [5], 97.4%; in test [6] it was 100%. In addition, the growth in test [7] is 106%; in [9], 105%.
As for `O=C(O)c1ccc2cccnc2c1O`, the growth in [1] is 5.47% (active); in test [3], 13.6%; in [4], 24.2%; in [10], 17.7%; in test [5], -10.7% (active); in test [6], 5.01% (active). Moreover, the growth in [7] is 1.49% (active); in test [9], -1.54% (active).
As for `c1ccc(-c2oc(-c3ccccc3)c3ccccc23)cc1`, the growth is 56.8% in test [1]; 102% in test [3]; 112% in test [4]; 116% in test [5]; 109% in [6]; 124% in [7]. The growth was 97.7% in test [8] and 96.5% in [9].
